Compound activity from PubChem BioAssay.
The list is not random: actives were taken first. Their share in the collection is about 0.67%.
Rango dissoc inh = qHTS Assay for Inhibitors of RanGTP induced Rango (Ran-regulated importin-beta cargo) - Importin beta complex dissociation; Biochemical FRET Rango-importin beta, RanGTP-induced dissociation; Potency, µM (series often up to 46.1 µM), for the others: top-dose activity change, negative = inhibition; actives 0.071% (n = 340,000); further: % of control where 0% means no effect; nearly all actives have a fitted effect of over 45% in size
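Two FRET readings bracket the reaction: one 5 min after compound meets Rango–importin beta, another 45 min after RanGTP-RCC1 (0.6 uM Ran, 0.2 uM RCC1, 2 mM GTP) is added. Only the second defines inhibition.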
gsp antag = qHTS for Antagonists of gsp, the Etiologic Mutation Responsible for Fibrous Dysplasia/McCune-Albright Syndrome: qHTS. actives 0.4% (n = 340,000). Potency, µM (titrated, usually from 76.9 µM), for the others: at the highest dose activity change, negative = inhibition, hits mostly inhibitors. gsp-mutant cells, cAMP HTRF, 30 min. AID 624288, 2012; calls by dose curve; cell line not stated here;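 further: intracellular cAMP measured with PDE inhibitor Ro 20-1724 present during compound exposure; on the % scale 0 is the no-effect control and ±100 the full control effect; nearly all actives have a fitted effect of over 65% in size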
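HTRF cAMP measurement after 30 min RT detection following 30 min, 37C compound treatment alongside […] (added as 300 uM solution) in G418-selected cells seeded at 2000/well and grown 16–24 h.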
ASM inhibitor = Inhibitors of Secretory Acid Sphingomyelinase (S-ASM): qHTS; Sphingomyelin phosphodiesterase (Homo sapiens), P17405; placental ASM, HMU-PC fluorogenic substrate, 60 min; Potency, µM (titrated, usually from 57.5 µM), without a hit: at the top dose activity change, negative = inhibition, actives largely listed as inhibitors; actives 0.006% (n = 340,000); active means well fitted inhibition curve with a large enough effect; inconclusive means small, poorly fitted or top-dose-only effect; inactive means no such curve, though single readings can be large or run the other way
Target sequence (P17405 47-631 limits assumed): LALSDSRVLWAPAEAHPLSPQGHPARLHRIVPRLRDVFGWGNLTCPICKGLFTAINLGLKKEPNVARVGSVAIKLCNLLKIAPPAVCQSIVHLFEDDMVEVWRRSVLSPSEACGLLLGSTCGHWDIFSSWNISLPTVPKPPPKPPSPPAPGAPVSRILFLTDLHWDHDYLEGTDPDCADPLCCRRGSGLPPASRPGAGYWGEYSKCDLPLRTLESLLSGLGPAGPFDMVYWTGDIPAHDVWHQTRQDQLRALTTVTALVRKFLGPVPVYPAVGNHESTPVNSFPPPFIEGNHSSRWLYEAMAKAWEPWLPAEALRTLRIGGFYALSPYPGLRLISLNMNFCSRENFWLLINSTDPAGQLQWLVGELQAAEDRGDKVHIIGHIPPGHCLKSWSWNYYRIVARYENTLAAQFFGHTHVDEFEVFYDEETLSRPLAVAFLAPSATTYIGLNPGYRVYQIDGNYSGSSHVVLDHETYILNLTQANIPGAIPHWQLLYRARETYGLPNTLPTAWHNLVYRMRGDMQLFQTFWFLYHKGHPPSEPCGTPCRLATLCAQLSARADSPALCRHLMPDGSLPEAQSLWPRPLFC
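qHTS format. ASM enzyme prepared from human placenta hydrolyses the fluorogenic substrate HMU-PC0 (9 uM final) over 60 min at 37 °C after a 10 min compound preincubation.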
gsp agonist = qHTS for Agonist of gsp, the Etiologic Mutation Responsible for Fibrous Dysplasia/McCune-Albright Syndrome: qHTS | Potency, µM (doses to about 76.9 µM), for the others: at the top dose activation (cAMP increase), actives largely listed as activators | AID 624287, 2012 | gsp mutant cells, cAMP HTRF, 30 min | actives 0.13% (n = 340,000); active means well fitted activation curve with a large enough effect; inconclusive means small, poorly fitted or top-dose-only effect, or another doubt; inactive means no such curve, though single readings can be large or run the other way; cell line not stated here;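 further: phosphodiesterase inhibitor Ro 20-1724 added with compounds to block cAMP breakdown; nearly all actives have a fitted effect of over 60% in size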
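Cells in DMEM/10% FBS with G418 were pretreated with compounds in DMSO plus […] (300 uM stock) for 30 min at 37C. cAMP was measured by HTRF (cAMP-d2 plus anti-cAMP antibody-K) after 30 min at room temperature.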
Rango complex inh = qHTS Assay for Inhibitors of Rango (Ran-regulated importin-beta cargo) - Importin beta complex formation. Importin subunit beta-1 (Homo sapiens), Q14974. Rango CFP/YFP FRET sensor + importin beta, 45 min. Potency, µM (top dose mostly 92.2 µM), inactives show top-dose inhibition of complex formation. actives 0.031% (n = 340,000). AID 540263, 2011;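 further: 0% = DMSO wells and 100% = buffer wells lacking importin beta; nearly all actives have a fitted effect of over 15% in size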
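Inhibition scored from the CFP 486 nm/YFP 530 nm FRET ratio 45 min after adding 0.125 microM importin beta to 50 nM Rango biosensor preincubated 5 min with compound (room temperature, PBS with DTT, Tween-20, BSA). No-importin wells as positive control.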
Active calls of the source: *; [ ] = another dose, or the depositor's remark. Unless noted, the call rests on the fitted dose curve. Potency means the concentration at half of the fitted maximal effect.

Screening Clc1ccc(-c2nc(-c3cc4cc(Cl)ccc4o3)cs2)cc1 returned Rango dissoc inh -1.6%, gsp antag 28.2µM*, ASM inhibitor 0.7%, gsp agonist -7.9% and Rango complex inh -0.3%.
COc1ccc(NC(=O)c2ccc(-c3ccc([N+](=O)[O-])cc3)o2)cc1OC was read as Rango dissoc inh 3.8%, gsp antag 35.5µM*, ASM inhibitor -14.3%, gsp agonist 7.8% and Rango complex inh -1.3%.
For Cc1cc(C)n2c(SCC(=O)NC3CCCCC3)nnc2n1 the results were Rango dissoc inh 8.4%, gsp antag 4.3%, ASM inhibitor 3.9%, gsp agonist 14.1µM* and Rango complex inh -1.6%.
`CCN(CC)Cc1c(O)ccc2c(=O)c(-c3ccccc3OC)coc12` gave Rango dissoc inh -14.3%, gsp antag 5.3%, ASM inhibitor 240.4%, gsp agonist -1.8%[15.4 µM] and Rango complex inh 2.2%.
Screening Cc1cc(NS(=O)(=O)c2ccc(Nc3nc(-c4ccc(O)cc4)cs3)cc2)no1 returned Rango dissoc inh 8.6%, gsp antag -18.4%, ASM inhibitor inconclusive, gsp agonist -31.8% and Rango complex inh 1.7%.
`Cc1ccc(NC(=O)COc2ccc(N(C)C(=O)C(C)(C)C)cc2)cc1S(=O)(=O)N1CCCCC1` gave Rango dissoc inh -15.8%, gsp antag 35.5µM*, ASM inhibitor -5.3%, gsp agonist -9.0% and Rango complex inh 1.5%.
Cc1c(C(=O)N2CCCc3ccccc32)oc2ccc(S(=O)(=O)N3CCOCC3)cc12 was read as Rango dissoc inh -9.5%, gsp antag -12.6%, ASM inhibitor -2.5%, gsp agonist 23.7% and Rango complex inh -4.0%.
`COC(=O)[C@H](CC(C)C)NC(=O)c1cc2c(cn1)[nH]c1ccccc12` gave Rango dissoc inh 16.3%, gsp antag 7.94µM*, ASM inhibitor -3.5%, gsp agonist inconclusive and Rango complex inh 2.2%.
Screening COCCOC(=O)c1[nH]c2c(c1C)C(=O)CC(c1cc(OC)ccc1OC)C2 (stereo not drawn) returned Rango dissoc inh -15.6%, gsp antag 9.2%, ASM inhibitor 1.8%, gsp agonist -11.9% and Rango complex inh -0.1%.
For NS(=O)(=O)c1ccc(CNC(=O)c2sccc2-c2ccccc2)cc1 the results were Rango dissoc inh 5.6%, gsp antag 8.5%, ASM inhibitor 3.5%, gsp agonist -71.1% and Rango complex inh 2.6%.
COc1ccc(CNC(C)C(=O)Nc2ccc3ccccc3c2)cc1OC (stereo not drawn) was read as Rango dissoc inh 11.4%, gsp antag 11.2µM*, ASM inhibitor 3.5%, gsp agonist -2.0%[15.4 µM] and Rango complex inh 6.0%.
`CC(Oc1ccc(Cl)cc1Cl)c1ccn[nH]1` (stereo not drawn) gave Rango dissoc inh inconclusive, gsp antag -15.1%, ASM inhibitor -2.0%, gsp agonist -13.6%[15.4 µM] and Rango complex inh 0.1%.
COc1ccc(-c2cc3nc4n(c(=O)c3s2)CCC4)cc1 was read as Rango dissoc inh -1.7%, gsp antag 4.9%, ASM inhibitor -2.9%, gsp agonist 15.8µM* and Rango complex inh -2.7%.
O=C(Nc1cc(Cl)ccc1O)C1CC(c2ccccc2Cl)=NO1 (stereo not drawn) was read as Rango dissoc inh 1.7%, gsp antag -9.4%, ASM inhibitor -11.3%, gsp agonist -5.1% and Rango complex inh -0.1%.
Screening CCOC(=O)C(C)Oc1ccc(NC(=O)C(Cl)Cl)cc1 (stereo not drawn) returned Rango dissoc inh 0.2%, gsp antag -2.3%, ASM inhibitor 1.2%, gsp agonist -7.6%[15.4 µM] and Rango complex inh -1.1%.
O=C(CSc1ccc(-c2ccc3c(c2)OCO3)nn1)Nc1nccs1 was read as Rango dissoc inh -4.5%, gsp antag 11.4%, ASM inhibitor -0.4%, gsp agonist -4.8%[15.4 µM] and Rango complex inh -3.2%.
Screening Cc1nc(N2CCN(C(=O)c3ccco3)CC2)c2c3c(sc2n1)CC(C)CC3 (stereo not drawn) returned Rango dissoc inh 3.9%, gsp antag 14.1µM*, ASM inhibitor 2.0%, gsp agonist -5.4% and Rango complex inh inconclusive.
For COc1cccc(-c2noc(C3CCCN(C(=O)c4ccccc4OC)C3)n2)c1 (stereo not drawn) the results were Rango dissoc inh 17.8%, gsp antag 35.5µM*, ASM inhibitor -1.5%, gsp agonist 0.4% and Rango complex inh -1.6%.
For O=C(Nc1ccnn1C1CCN(Cc2c[nH]c3ccccc23)CC1)c1ccccc1 the results were Rango dissoc inh -6.0%, gsp antag 17.5%, ASM inhibitor -2.6%, gsp agonist 21.8% and Rango complex inh 0.0%.
O=C(c1ccc(CS(=O)Cc2ccccc2Cl)o1)N1CCN(c2cccc(Cl)c2)CC1 (stereo not drawn) was read as Rango dissoc inh -11.6%, gsp antag 31.6µM*, ASM inhibitor -1.4%, gsp agonist -0.5% and Rango complex inh -0.1%.
CCCOC(=O)c1ccc(-c2c(C)noc2-c2ccc(OC)cc2O)o1 was read as Rango dissoc inh inconclusive, gsp antag 31.6µM*, ASM inhibitor inconclusive, gsp agonist 5.1% and Rango complex inh 1.0%.
For O=C(CNC(=O)c1ccccc1)OCc1cc(=O)n2cc(Br)ccc2n1 the results were Rango dissoc inh 14.3%, gsp antag 7.5%, ASM inhibitor -2.5%, gsp agonist 5.62µM* and Rango complex inh 1.5%.
Screening O=C(CCc1nc2ccccc2c(=O)[nH]1)N1CCN(C/C=C/c2ccccc2)CC1 returned Rango dissoc inh 23.8%, gsp antag 22.4µM*, ASM inhibitor -0.6%, gsp agonist 3.3% and Rango complex inh 0.1%.
Screening O=C(Nc1ccc2c(c1)CCC2)C1CCCN(c2ncccn2)C1 (stereo not drawn) returned Rango dissoc inh 12.9%, gsp antag 9.5%, ASM inhibitor 3.5%, gsp agonist 0.2% and Rango complex inh 0.3%.
For Cc1ccc(C(=O)Nc2ccc3c(c2)C(=O)N(C)C3=O)c(C)c1 the results were Rango dissoc inh -4.6%, gsp antag 7.8%, ASM inhibitor 64.8%, gsp agonist 35.5µM* and Rango complex inh -3.8%.
Cc1nc(N2CCN(C(=O)c3ccco3)CC2)c2c3c(sc2n1)CCCC3 was read as Rango dissoc inh 0.6%, gsp antag -13.1%, ASM inhibitor 1.5%, gsp agonist 10.0% and Rango complex inh 12.3%.
O=C1NC(=S)S/C1=C/c1ccc(N2CCOCC2)o1 was read as Rango dissoc inh inconclusive, gsp antag inconclusive, ASM inhibitor -4.7%, gsp agonist 29.4% and Rango complex inh inconclusive.
For CC(=O)Nc1ccc(/C=C2\Sc3ccccc3C2=O)cc1 the results were Rango dissoc inh inconclusive, gsp antag -10.3%, ASM inhibitor -0.1%, gsp agonist -2.7%[15.4 µM] and Rango complex inh inconclusive.
